SMILES strings stand for the structures. Hit rate of the full screen: of about 220,000 compounds, about 2,000 (0.91%) were called active. Inconclusive results (about 2%) are left out. The list is a sample of the results. Results with a measured potency or affinity are listed apart. Unmarked numbers belong to inactive results. Rule as the data show it: inconclusive = inhibition above about 80% without an active follow-up result; inactive = below that; test concentration not stated here.

As a reminder, the inhibition is the change of the read-out against control, counted positive when it falls.

The test can be described thus: M. tuberculosis H37Rv growth inhibitors, H37Rv strain (AID 1626).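 Also: bacteria incubated seven days before Alamar blue readout; 0% = bacteria only wells and 100% = bacteria with antibiotic wells.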 Particulars: hits give high values, concentration not given here.
Turning to `Cn1cc(C(=O)Cc2ccccc2)c2ccccc21`, the inhibition was 0.26%.
The figure for `Cn1c(-c2ccccc2)c(C(=O)CC#N)c2ccccc21` is 7.31%; for `Cn1cc(C(N)=O)c2ccccc21` it is -2.82%; for `CCn1c(-c2ccccc2)c(C(=O)CCl)c2ccccc21` it is 76.1%.
For `Cc1ccc(-c2ccc(NC(=O)C3C4C=CC(C4)C3C(=O)O)cc2)o1` (stereo unspecified), the inhibition was 66.8%.
For the compound `COCCCN(CCC#N)C(=O)c1c(-c2c(Cl)cccc2Cl)noc1C`, the inhibition is -10.4%.
Regarding `COc1cc(NC(=O)c2ccc([N+](=O)[O-])cc2)ccc1NC(=O)C(C)C`, the inhibition was 2.5%.
Take `Cc1cc([N+](=O)[O-])ccc1NC(=O)c1cccc(NC(=O)C(C)C)c1`: the inhibition is 10.8%.
With `COc1ccc(NC(=O)CCSc2nnc(C)s2)cc1` the figure was -0.89%; with `CC(=O)Nc1ccc(S(=O)(=O)N2CCCC(C(=O)O)C2)cc1` (stereo unspecified), 0.58%; with `FC(F)(F)c1nnc(-c2ccccc2)nc1N1CCCC1`, -1.21%.
Consider `CNc1nc(-c2ccccc2)nnc1C(F)(F)F`, for which the inhibition was -2.77%.
The figure for `FC(F)(F)c1nnc(-c2ccccc2)nc1Sc1ccc(Cl)cc1` is 36.4%; for `Cc1ccc(Sc2nc(-c3ccccc3)nnc2C(F)(F)F)cc1` it is 13.4%.
As for `Fc1ccc(Oc2nc(-c3ccccc3)nnc2C(F)(F)F)cc1`, the inhibition is -3.97%.
The figure for `FC(F)(F)c1cccc(Oc2nc(-c3ccccc3)nnc2C(F)(F)F)c1` is 8.03%.
With `COC(=O)CC/C(O)=C1/C(=N)CC(C)(C)CC1=O` the figure was -9.88%; with `CC1CCN(CCCNC(=O)COc2cc(=O)n(C)c3ccccc23)CC1`, -0.28%; with `O=C(CCn1c(=O)c2sccc2n(CC(=O)OCc2ccccc2)c1=O)NCc1ccccc1`, -4.57%.
As to `CC(=O)N(C1=C(N2CCOCC2)C(=O)c2ccccc2C1=O)c1ccc(C(=O)O)cc1`, the inhibition is -1.19%.
Take `CCC(=O)N(C1=C(NC(C)C)C(=O)c2ccccc2C1=O)C(C)C`: the inhibition was 3.87%.
Turning to `CCC(=O)N(C1=C(NC)C(=O)c2ccccc2C1=O)C(C)C`, the inhibition is 2.12%.
With `CC(=O)N(Cc1ccc(F)cc1)C1=C(NCCc2ccccc2)C(=O)c2ccccc2C1=O` the figure was 16.5%.
Regarding `CCNC(=O)/C=C1\NC(C)(C)Cc2c1ccc1ccccc21`, the inhibition was -3.91%.
With `O=C1OCCC1Sc1nc2ccccc2s1` (stereo unspecified) the figure was 6.97%; with `O=C(CN1CCN(Cc2ccccc2Cl)C1=O)NCc1ccccn1`, 1.55%.
On to `O=C(NCC1CCCO1)C(c1ccc(F)cc1)N(Cc1ccc(F)cc1)C(=O)Cn1nnc(-c2cccs2)n1` (stereo unspecified), for which the inhibition is -8.2%.
The figure for `O=C(NCCc1nc2ccccc2[nH]1)/C(=C/c1ccc2c(c1)OCO2)NC(=O)c1ccccc1Cl` is 2.62%; for `O=C(NCCc1nc2ccccc2[nH]1)/C(=C/c1ccc2c(c1)OCO2)NC(=O)c1ccccc1` it is 1.83%.
On to `Cc1n[nH]c(C)c1Cc1c(F)cccc1Cl`, for which the inhibition is -0.71%.
With `Nc1nc(N)nc(-c2ccccn2)n1`, the inhibition is -3.41%.
With `CC(NCc1ccc(Cl)cc1Cl)C(O)c1ccccc1` (stereo unspecified) the figure was 5.99%.
With `CC1CCCN(S(=O)(=O)c2ccc3c(c2)CCN3C(=O)C2CCC2)C1` (stereo unspecified) the figure was 5.83%; with `ONC(=Nc1ccc(Cl)cc1)c1ccc(Cl)cc1`, -13.7%; with `Cc1nn(-c2ccccc2)c(N)c1C(c1ccccc1)c1c(C)nn(-c2ccccc2)c1N`, 9.35%.
The figure for `Cc1ccc(C(c2c(C)nn(-c3ccccc3)c2N)c2c(C)nn(-c3ccccc3)c2N)cc1` is 6.99%.
For `C#CCNC(=O)C1CCN(c2cc(C)nc(-c3ccccc3)n2)CC1`, the inhibition is -0.44%.
As for `CCOC(=O)c1cc([N+](=O)[O-])sc1NC(=O)c1ccc(S(=O)(=O)N2CC3(C)CC2CC(C)(C)C3)cc1` (stereo unspecified), the inhibition is -0.55%.
The figure for `O=C(O)c1ccc(O)c(N2C(=O)Nc3ccccc3N2O)c1` is -1.41%; for `CC[C@@H]1C=C(C)C[C@H](C)C[C@H](OC)[C@H]2O[C@@](O)(C(=O)C(=O)N3CCCC[C@H]3C(=O)O[C@H](/C(C)=C/[C@@H]3CC[C@@H](O)[C@H](OC)C3)[C@H](C)[C@@H](O)CC1=O)[C@H](C)C[C@@H]2OC` it is 5.69%.
`Fc1cccc(CSc2nc3ncc(Cl)cc3[nH]2)c1`: the inhibition is -0.1%.
The figure for `CCc1[nH]c(=S)c(C#N)c2c1CCCC2` is -2.7%.
With `Cc1cccc2cc(/C=C/C(=O)c3ccco3)c(Cl)nc12` the figure was 7.5%; with `Cc1ccc(N/C=C/C(=O)c2ccco2)c(O)c1`, -2.39%.
For `COc1cc2cc(/C=C/C(=O)c3ccco3)c(Cl)nc2cc1OC`, the inhibition was -1.16%.
With `CCOc1ccc2nc(Cl)c(/C=C/C(=O)c3ccco3)cc2c1` the figure was 21.5%; with `Cc1nc([N+](=O)[O-])cn1CC(=O)NCCCO`, 8.65%; with `Cc1ccc(-n2c(CNC(=O)c3cccs3)nnc2SCC(=O)NO)cc1`, 2.75%.
Regarding `COC(=O)c1ccc(CN2CCN(Cc3ccccc3)C(CCO)C2)cc1` (stereo unspecified), the inhibition is -3.82%.
With `COc1ccc(N(C(=O)c2ccco2)C(C(=O)NC2CCCC2)c2ccc(N(C)C)cc2)cc1OC` (stereo unspecified) the figure was -5.56%.
The figure for `COC(=O)Cc1cc(=O)n2[nH]c(C)c(-c3ccccc3)c2n1` is -0.6%; for `O=c1cc(-c2ccccc2)nc2c(-c3ccccc3)c(C(F)(F)F)[nH]n12` it is 2.66%.
Turning to `Cc1ccccc1-c1cc2nc(-c3ccc([N+](=O)[O-])cc3)cc(=O)n2[nH]1`, the inhibition was -6.76%.
On to `CCCc1cc(=O)n2[nH]c(C)c(-c3ccccc3)c2n1`, for which the inhibition is 11.9%.
The figure for `COc1ccc(CCNCC(O)c2ccccc2)cc1` (stereo unspecified) is -12.7%.
On to `CC(NC(=O)c1ccccc1NC(=O)c1ccncc1)c1ccccc1` (stereo unspecified), for which the inhibition was 6.19%.
Regarding `CC(C)OC(=O)/C(=C\c1cccc2ccccc12)NC(=O)c1ccccc1`, the inhibition was 11.6%.
With `N/C(=N\OC(=O)c1ccc(Cl)cc1)c1[nH]ncc1Br` the figure was -8.82%; with `CC(C)(C)NC(=O)c1ccc2c(c1)N(CC(=O)N1CCN(c3ccc(F)cc3)CC1)C(=O)C(C)(C)O2`, 8.11%.
Regarding `O=C(O)c1cccc(S(=O)(=O)Nc2ccccc2N2CCOCC2)c1`, the inhibition is -1.57%.
As for `Cc1cccc(C(=O)O/N=C(\N)Cc2ccc([N+](=O)[O-])cc2)c1`, the inhibition is 7.62%.
The figure for `COc1ccccc1C1(CCN=Cc2ccc(N(C)C)cc2)CCOC(C)(C)C1` (stereo unspecified) is 2.7%; for `CCC(/C=C1\Sc2ccc(OC)cc2N1CC)=C\c1sc2ccc(OC)cc2[n+]1CCCS(=O)(=O)[O-]` it is 0.61%.
For the compound `CCC(=O)/C=C1\Sc2ccc(OC)cc2N1CCO`, the inhibition is -14.1%.
The figure for `O=C(NC1CCS(=O)(=O)C1)C1C2CC3CC(C2)CC1C3` (stereo unspecified) is 0.76%; for `O=C1CCCC(=O)C1Sc1ccc(Cl)cc1` it is 3.4%.
The figure for `COc1ccc(N=C/C=C2\C=C(c3ccccc3)OC(C)(C)O2)cc1` is 76.4%.
Regarding `CC1(C)OC(c2ccccc2)=C/C(=C/C=Nc2ccccc2)O1`, the inhibition is -2.83%.
Take `C1CSC2(N1)C1CC3CC2CC(C1)C31NCCS1` (stereo unspecified): the inhibition is -4.53%.
For `Cc1cc(C)cc(NC(=O)c2ccccc2CC[N+](=O)[O-])c1`, the inhibition is 58.2%.
`O=C(NCCCN1CCN(CCCNC(=O)c2ccc(F)cc2)CC1)c1ccc(F)cc1`: the inhibition is -9.24%.
For the compound `CC(C)(C)c1ccc(C(=O)NCCN2CCCC2)cc1`, the inhibition was -0.48%.
The figure for `CCOC(=O)c1ccc(NC(=O)NCCc2ccccc2OC)cc1` is 5.79%; for `CCN(CC)C(=O)c1c(C)[nH]c(=S)c(C#N)c1-c1ccco1` it is -4.78%; for `Brc1ccc(-c2cn3cccnc3n2)cc1` it is -1.72%.
For the compound `Brc1ccc(-c2cn3ccccc3n2)cc1`, the inhibition is -4.5%.
Consider `O=C1CCC(=O)N1CNc1cccnc1`, for which the inhibition was -9.49%.
As to `O=C1C2=C(CCCC2)C(=O)N1CNc1ccccc1`, the inhibition was -13.7%.
As for `CCn1c(=S)sc2c(=O)n(-c3ccccc3)c(=S)[nH]c21`, the inhibition was -1.81%.
`COc1ccc(C(=O)N2CCN(c3ccccc3OC)CC2)cc1`: the inhibition was 0.49%.
With `O=C(O)/C=C/c1ccc(S(=O)(=O)NCc2cccnc2)cc1` the figure was -0.59%.
With `CN(CC(O)COC(c1ccccc1)c1ccccc1)C1CCCCC1` (stereo unspecified) the figure was 5.91%; with `CC1CCCC(NC(=O)CSc2ccc(F)cc2)C1C` (stereo unspecified), -2.7%.
In the case of `Cc1cc([N+](=O)[O-])nn1CCCC(=O)Nc1cc(Oc2ccccc2)cc([N+](=O)[O-])c1`, the inhibition is 33.1%.
In the case of `Cc1c(Cl)c([N+](=O)[O-])nn1CCCC(=O)Nc1cccc(Cl)c1`, the inhibition is -0.67%.
On to `Cc1nn(CCCC(=O)Nc2cc(Oc3ccccc3)cc([N+](=O)[O-])c2)c(C)c1[N+](=O)[O-]`, for which the inhibition is 4.46%.
With `Cc1cc([N+](=O)[O-])nn1CCCC(=O)Nc1cc(Oc2ccc(F)cc2)cc([N+](=O)[O-])c1` the figure was 76%; with `Cc1ccccc1Oc1cc(NC(=O)CCCn2nc(C)c([N+](=O)[O-])c2C)cc([N+](=O)[O-])c1`, 4.71%; with `Cc1ccc(C)c(Oc2cc(NC(=O)CCCn3nc(C)c([N+](=O)[O-])c3C)cc([N+](=O)[O-])c2)c1`, 5.87%.
In the case of `CN1CCC(C2(O)c3ccccc3CCc3ccccc32)CC1`, the inhibition was -4.72%.
The figure for `Cc1ccc(-c2nn(-c3ccccc3)cc2/C=N/NC(=O)CSc2nnc(C)n2-c2ccccc2)cc1` is 5.75%.

The values above are taken from PubChem BioAssay AID1626 (SRMLSC, 2009).
